# Source: PubChem BioAssay AID1259312 (Keith Lab, Institute of Cancer Science, University of …, 2017)
# Out of some 4,500 compounds screened, about 200 (4.4%) were called active. This is one part of a sample in which actives are shown more often than they occur. A number with no mark means an inactive call.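 How the source made its calls: active means cell survival measured by absorbance rises more than 2.5-fold over infected cells without compound; inactive means the rest.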
# Experiment: survival after telomere uncapping, modulators, primary screen, cell-based (AID 1259312);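 further: virus expresses mutant telomerase RNA that uncaps telomeres and kills cells; compound added 2 days after infection so exposure lasts 3 days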
# Settings: HCT116 + Ad-hTR-mut, MTT, 5 d; at 10 µM, hits give high values
row,Structure (SMILES),fold change
1,c1ccc(-c2nc(-c3ccccn3)nc(-c3ccccn3)n2)nc1,3.31 (active)
2,COc1ccc(CC2=CN(C)CC3=C2OC(N)=C(C#N)C3c2ccc(OC)cc2)cc1 (centres undefined),1.19
3,O=C(O)C(C(=O)O)C1C=CCC1 (centres undefined),1.13
4,CCN(CC)CCNc1ccc(Cl)cc1[N+](=O)[O-],3.03 (active)
5,Cc1ccc(-c2c(C#N)c(N)nc3c2CCCCC3)s1,-2.73
6,O=C1NC(=S)N/C1=C\c1cc(Br)cc(Br)c1O,-1.6
7,S=C(c1ccco1)N1CCOCC1,1.24
8,Brc1cccc(-c2nnc(SCc3ccon3)o2)c1,-2.29
9,COc1ccc(-c2coc3ccc(OC4OC(COC(C)=O)C(OC(C)=O)C(OC(C)=O)C4OC(C)=O)c(OC(C)=O)c3c2=O)cc1 (centres undefined),-1.42
10,CN(C)CCCN1C(=O)C(O)=C(C(=O)c2cccs2)C1c1cccs1 (centres undefined),-1.86
11,Oc1c(Br)cc(Br)cc1C=Nc1ccc(Br)cc1,inactive
12,C=CCN(CC=C)C(=O)C1c2ccccc2Oc2ccccc21,-1.36
13,Cc1sc(NC(=O)Cn2nc(C(F)(F)F)cc2C)c(C(N)=O)c1C,-1.23
14,COc1ccc(C2Oc3ccccc3C3CC(c4ccccc4)=NN32)cc1 (centres undefined),-1.84
15,CCOC(=O)c1c(NC(=O)CCl)sc2c1CCN(C(=O)OCC)C2,-1.2
16,O=C1C(=Cc2c[nH]c3ccccc23)C(=O)c2ccccc21,-1.41
17,COc1ccc(N2C(=O)/C(=C\N3CCN(C)CC3)SC2=S)cc1,-1.11
18,O=c1oc(-c2cccc(F)c2)nc2ccc(Br)cc12,-1.47
19,O=c1[nH]c2ccccc2[nH]c1=O,5 (active)
20,N#Cc1c(C(F)(F)F)cc(-c2cccs2)oc1=S,-2.59
21,O=S(=O)(c1ccccc1)N1CCN(CCO)CC1,-1.34
22,CCOC(=O)c1c(NC(=O)C(F)(F)F)sc2c1CCN(C(=O)OCC)C2,1.21
23,CC1CC(C)CN(S(=O)(=O)c2ccc(Cl)cc2)C1 (centres undefined),3.13 (active)

row,Structure (SMILES),fold change
1,CCCCc1ccc(-c2c(C#N)c(N)nc3c2CCCCCC3)s1,-4.8
2,COc1cc(OC)cc(C2SC(N)=C(C#N)C(N)=C2C#N)c1 (centres undefined),-1.62
3,Cc1csc(NC(=O)c2ccnn2C)n1,1.09
4,CCNC(=S)Nc1ccc(Br)cc1,-2.77
5,Cc1cc(C)c(C#N)c(SCc2cc(=O)[nH][nH]2)n1,3.11 (active)
6,O=C(Nc1ccc2c(c1)OCCO2)C1CC(=O)N(C2CCCCC2)C1 (centres undefined),-1.27
7,Cc1cc(=O)[nH]c(SCc2ccon2)n1,inactive
8,N#CC1=C(N)OC2=C(C(=O)CCC2)C1c1ccc2c(c1)OCO2 (centres undefined),1.15
9,O=S(=O)(c1ccc(Cl)cc1)N1CCCc2ccccc21,1.97
10,COc1ccc(S(=O)(=O)N(CCO)C2CCCCC2)cc1,1.31
11,CS(=O)(=O)Nc1ccc(Br)cn1,-1.27
12,Brc1ccccc1-c1nnc(C(c2ccccc2)c2ccccc2)o1,-1.33
13,CC1Oc2ccc(S(=O)(=O)NCC3CCCO3)cc2NC1=O (centres undefined),-1.21
14,COc1ccc(N/C=C(\C#N)C(N)=S)cc1OC,-3.68
15,ClC(Cl)(Cl)C(c1ccc(Br)cc1)c1ccc(Br)cc1,3.49 (active)
16,O=C(COc1ccc(Cl)cc1Cl)NCC1CCCO1 (centres undefined),-1.41
17,CCOC(=O)C1CCN(C(=O)N2CCOCC2)CC1,-1.12
18,O=c1[nH]nc(CSCc2csc(-c3ccccc3)n2)[nH]1,inactive
19,CCOC(=O)/C(C#N)=C(\C#N)C(=O)OCC,1.04
20,COc1cccc2c(C)nc(N=C(N)N)nc12,1.65
21,COC1OC2COC(c3ccccc3)OC2C(O)C1O (centres undefined),3.25 (active)
22,O=[N+]([O-])c1ccccc1NC1CCCCC1,1.67
23,Cc1[nH]nc2c1C1(C(=O)Nc3ccccc31)C(C#N)=C(N)O2 (centres undefined),5.1 (active)

row,Structure (SMILES),fold change
1,c1ccc(-c2nc(SCc3ccon3)[nH]c2-c2ccccc2)cc1,-1.7
2,COc1ccc(C2C3CCC=C3C(C#N)=C(N)C2(C#N)C#N)c(OC)c1 (centres undefined),1.26
3,CCCCCCCN=C(C)c1c(C(F)(F)F)[nH]n(-c2nc3ccccc3s2)c1=O,active
4,O=C1c2ccccc2C(O)(O)C1(O)C1(O)C(=O)c2ccccc2C1(O)O (centres undefined),-1.12
5,Cc1cc(-c2ccco2)c(C#N)c(SCC(=O)C(F)(F)F)n1,1.03
6,Cc1ccc(-c2nnc(CSc3nnc(-c4ccccc4)o3)o2)n1C,-1.36
7,O=C(c1ccc2[nH]c(=O)oc2c1)c1ccc2[nH]c(=O)oc2c1,1.41
8,NC(=O)CSc1cccc2cccnc12,-2.76
9,S=c1[nH]nc(-c2cccs2)n1-c1ccccc1,-1.22
10,COCCNC(=O)C(=O)NCCC1=CCCCC1,1.05
11,Cc1c(C(C)C)c(=O)n(-c2ccc(S(=O)(=O)NC3CC3)cc2)n1C,-2.25
12,COc1cc(NS(=O)(=O)c2ccc(N)cc2)nc(OC)n1,3.06 (active)
13,Cn1c(=O)oc2ccc(S(=O)(=O)Nc3ccc4c(c3)CCN4S(C)(=O)=O)cc21,-1.03
14,CN1CC(C(=O)Nc2ccc3c4c(cccc24)CC3)CC1=O (centres undefined),1.08
15,NNC(=O)c1ccc(COc2ccc3c(c2)CCC3)o1,-1.37
16,Cc1ccc2c(c1)c1c3n2CCN(c2nc(-c4ccc(Cl)cc4)cs2)C3CCC1 (centres undefined),1.42
17,O=S(=O)(c1ccc(Oc2ccc(Br)cc2)cc1)N1CCOCC1,-1.23
18,O=C1C=CC(=O)N1c1cc(Cl)cc(Cl)c1,-1.38
19,c1ccc(-c2nc3ccccc3nc2-c2ccccc2)cc1,-1.02
20,Nc1nc(C=C(Cl)Cl)cs1,1.63
21,O=C(COc1ccccc1)N=Nc1c(O)[nH]c2ccccc12,inactive
22,N#CC1=C(N)Oc2c(c3ccccc3oc2=O)C12C(=O)Nc1ccc(Br)cc12 (centres undefined),2.59 (active)
23,Fc1ccc(-c2nc3sc(-c4ccc(F)cc4)nc3s2)cc1,-2.41

row,Structure (SMILES),fold change
1,CCOC(=O)C(C(C)=O)C(C(C)=O)C(=O)OCC (centres undefined),1.67
2,O=c1[nH]c(/C=C/c2ccc(Br)cc2)c([N+](=O)[O-])c(=O)[nH]1,3.45 (active)
3,NCCNc1ccc([N+](=O)[O-])cc1[N+](=O)[O-],1.82
4,CCOc1ccc(-n2c(C)cc(C(=S)N3CCOCC3)c2C)cc1,-3.28
5,Cc1ccc(-c2nc(CSc3nccc(N)n3)cs2)cc1,-2.25
6,CN(Cc1cc([N+](=O)[O-])c(O)c2ncccc12)C1CCCCC1,3 (active)
7,O=[N+]([O-])c1ccc(Cl)cc1NCCO,2.39
8,CCCCc1sc(-c2c(C#N)c(N)nc3c2CCCC3)cc1[N+](=O)[O-],-2.22
9,CCCOc1ccccc1N=c1ssc2c1-c1cc(C)c(C)cc1NC2(C)C,-3.58
10,O=C1CCCN1c1ccc(NS(=O)(=O)N2CCCCC2)cc1,-1.3
11,O=c1[nH]snc1N1CCOCC1,-1.16
12,S=C(NNC(=S)Nc1ccccc1)Nc1ccccc1,4.1 (active)
13,N#Cc1c(N)nc2c(c1-c1cccc(Br)c1)CCCCC2,-1.02
14,COc1ccc(Oc2coc3cc(O)ccc3c2=O)cc1,-2.75
15,Cc1[nH]nc2c1C1(C(=O)Nc3cc(Br)ccc31)C(C#N)=C(N)O2 (centres undefined),3.96 (active)
16,N=C1SCC(=O)N1c1nccs1,1.78
17,S=c1[nH]nc(Cc2ccccc2)n1Cc1ccccc1,1.06
18,O=S(=O)(c1ccc(Cl)cc1)N1CCOC1C(Cl)(Cl)Cl (centres undefined),-2.17
19,S=c1[nH]ccn1-c1ccccc1,1.02
20,CN1C2CC(OC(=O)C(CO)c3ccccc3)CC1C1OC12 (centres undefined),2.65 (active)
21,Cc1sc2c(c1C)C(=O)NC(/C=C/c1ccc3c(c1)OCO3)N2 (centres undefined),-1.11
22,c1ccc2c(c1)nnn2CN1CCN(c2ccc3c(c2)OCO3)CC1,-1.48
23,COc1cc(OC)cc([C@@H]2[C@@H](C(C)(C)C)C(C#N)(C#N)[C@H]3C=Cc4ccccc4N23)c1,1.39

row,Structure (SMILES),fold change
1,Nc1ccc(N2CCOCC2)c(Cl)c1,4.13 (active)
2,Cn1c(=O)n(C)c2cc(CN3C(=O)c4ccccc4C3=O)ccc21,1.01
3,COC(=O)NNC(=O)CCCOc1ccc(Cl)cc1Cl,1.34
4,CC1=C/C(=C(\c2cc(C)c(O)cc2C)c2ccccc2S(=O)(=O)O)C(C)=CC1=O,inactive
5,COc1nc(-c2ccccc2)cc(-c2ccccc2)c1C#N,1.46
6,CCc1ccc(C2C(C#N)=C(N)OC3=C2C(=O)CCC3)s1 (centres undefined),1.35
7,COc1ccccc1OCCSc1nc2ccccc2o1,-1.24
8,O=C(O)CN1C(=O)C(=O)c2cc(Br)ccc21,-1.45
9,O=[N+]([O-])c1ccc(N2CCN(S(=O)(=O)c3ccc4ccccc4c3)CC2)c2ncccc12,-1.06
10,N#CC1=C(N)C(C#N)=c2s/c(=C/c3c(F)cccc3Cl)c(=O)n2C1c1c(F)cccc1Cl (centres undefined),2.98 (active)
11,O=[N+]([O-])c1ccc2c(c1)oc1ccc(S(=O)(=O)N3CCCC3)cc12,1.12
12,O=S(=O)(c1ccc2ccccc2c1)N1CCc2ccccc21,1
13,CN1CC=C2C(C#N)=C(N)C(C#N)(C#N)C(c3ccc(F)cc3)[C@H]2C1 (some centres undefined),-37.3
14,CSCCC(C(=O)O)N1C(=O)/C(=C2/C(=O)N(C)c3ccccc32)SC1=S (centres undefined),-1.54
15,NNC(=O)Cn1c2ccccc2c(=O)c2ccccc21,1.47
16,Cc1nccn1CCC1CCNCC1,3.27 (active)
17,NCCCNc1ccc([N+](=O)[O-])cc1Cl,1.09
18,Cc1cc(C(F)(F)F)nn1CC(N)=O,3.13 (active)
19,Cn1cc(/C=C2\C(=O)NC(=S)N(c3ccc(Br)cc3)C2=O)c2ccccc21,-1.42
20,CC(=O)/C(=C1/OC(=O)c2ccccc21)c1ccc(C(C)=O)cc1,5.97 (active)
21,Nc1nonc1C(=O)NCCNS(=O)(=O)c1ccccc1,3.28 (active)
22,NC(=O)NC(CCCN=C(N)N)C(=O)O (centres undefined),-1.65
